In PubChem BioAssay (Tox21):
Values joined by “and” are separate entries in the source; they are usually repeats but may differ in a detail not shown here. Identical values can stand only once. Inconclusive results are not listed. A call without a number means that no potency is given here. A structure can be active in one record and inactive in another. Active and inactive are the calls of the source. Unless noted, the call rests on the fitted dose curve; in most records, active means well fitted curve in the direction sought with a large enough effect in the repeat runs; inconclusive means weak or mixed curves; inactive means no such curve, though single readings can be large; an effect the other way counts as inactive or inconclusive.

How the values were obtained:
[1] = target: Luciferin 4-monooxygenase (Photinus pyralis) (UniProt P08659); assay: qHTS assay to identify small molecule inhibitors of firefly luciferase (AID 1224835); further: nearly all actives have a fitted effect of over 25% in size; further: potency means the concentration at half of the fitted maximal effect
Sequence of Luciferin 4-monooxygenase (Photinus pyralis) (P08659 whole entry, looked up): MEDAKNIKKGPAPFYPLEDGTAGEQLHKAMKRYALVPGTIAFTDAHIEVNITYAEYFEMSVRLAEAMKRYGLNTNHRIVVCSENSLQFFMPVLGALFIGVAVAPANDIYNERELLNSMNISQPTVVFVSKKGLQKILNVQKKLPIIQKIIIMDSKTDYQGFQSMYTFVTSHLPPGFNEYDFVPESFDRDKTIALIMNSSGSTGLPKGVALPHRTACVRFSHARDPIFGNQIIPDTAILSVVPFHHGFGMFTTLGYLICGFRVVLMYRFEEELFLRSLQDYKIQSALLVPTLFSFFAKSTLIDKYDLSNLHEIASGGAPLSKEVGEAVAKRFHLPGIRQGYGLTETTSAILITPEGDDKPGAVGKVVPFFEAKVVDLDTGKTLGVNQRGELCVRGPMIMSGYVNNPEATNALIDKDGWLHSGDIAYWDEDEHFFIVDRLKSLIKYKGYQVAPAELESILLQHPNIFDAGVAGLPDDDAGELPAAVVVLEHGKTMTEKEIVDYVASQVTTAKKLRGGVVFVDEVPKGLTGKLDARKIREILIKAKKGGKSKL
In short: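 Inhibition of purified Photinus luciferase is measured by luminescence. Substrate levels (D-luciferin, ATP) sit at their KM values. Each compound is tested in a concentration series.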

[2] = qHTS assay to identify small molecule antagonists of the constitutive androstane receptor (CAR) signaling pathway - cell viability counter screen (AID 1224837); further: nearly all actives have a fitted effect of over 45% in size; further: potency means the concentration at half of the fitted maximal effect
In short: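 CITCO at 50 nM final was added alongside compounds (15 concentrations) to double-stable hCAR/CYP2B6-2.2kb HepG2 cells. Following 23 hr at 37 C, cell viability was quantified by CellTiter-Fluor fluorescence intensity.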

[3] = target: Nuclear receptor subfamily 1 group I member 3 (Homo sapiens) (UniProt Q14994); assay: qHTS assay to identify small molecule antagonists of the constitutive androstane receptor (CAR) signaling pathway (AID 1224838); further: nearly all actives have a fitted effect of over 40% in size; further: potency means the concentration at half of the fitted maximal effect
Sequence of Nuclear receptor subfamily 1 group I member 3 (Homo sapiens) (Q14994 whole entry, looked up): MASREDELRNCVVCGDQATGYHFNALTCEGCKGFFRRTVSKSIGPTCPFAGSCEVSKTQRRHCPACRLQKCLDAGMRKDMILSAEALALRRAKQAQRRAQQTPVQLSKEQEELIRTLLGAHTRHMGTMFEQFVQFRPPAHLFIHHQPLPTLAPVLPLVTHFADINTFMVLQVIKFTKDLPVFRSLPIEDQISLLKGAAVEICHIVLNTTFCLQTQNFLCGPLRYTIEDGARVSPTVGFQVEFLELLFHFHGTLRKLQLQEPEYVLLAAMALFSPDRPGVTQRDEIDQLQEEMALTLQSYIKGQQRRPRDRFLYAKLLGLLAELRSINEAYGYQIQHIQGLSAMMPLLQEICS
In short: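 Inhibition of CITCO-driven (50 nM final) CYP2B6 reporter expression is measured in HepG2 cells stably carrying hCAR. Fifteen compound concentrations are applied for 24 h at 37 C, followed by luciferase luminescence.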

[4] = target: Nuclear receptor subfamily 1 group I member 3 (Homo sapiens) (UniProt Q14994); assay: qHTS assay to identify small molecule agonists of the constitutive androstane receptor (CAR) signaling pathway (AID 1224839); further: nearly all actives have a fitted effect of over 15% in size; further: potency means the concentration at half of the fitted maximal effect
In short: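 Luminescence read-out (ONE-Glo, 30 min, room temperature) from double-stable HepG2-CYP2B6-hCAR cells exposed 24 h to 15-point compound series in presence of 0.75 uM PK11195 final.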

[5] = qHTS assay to identify small molecule antagonists of the estrogen related receptor signaling pathway with the pleiotropic PPARgamma coactivator (PGC) from Tox21 10K library - cell viability counter screen (AID 1224840; active means well fitted cell-killing curve with a large enough effect in the repeat runs, not every such curve was filed as active; further: nearly all actives have a fitted effect of over 40% in size; further: potency means the concentration at half of the fitted maximal effect)
In short: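 Readout: fluorescence intensity from CellTiter-Fluor after 30 min at 37 C/5% CO2. Preceded by 17.5 h treatment of PGC/ERR cells with DMSO-dissolved compounds, added 6 h post-seeding.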

[6] = qHTS assay to identify small molecule antagonists of the estrogen related receptor signaling pathway with the pleiotropic PPARgamma coactivator (PGC) from Tox21 10K library (AID 1224841; call rule not given here; further: actives are mostly falling curves and most rising ones were filed inactive; nearly all actives have a fitted effect of over 50% in size)
In short: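 One-Glo luminescence, measured after half an hour at room temperature, quantified reporter output of PGC/ERR cells. These had been plated at 2,000 per well, incubated 6 h, dosed with compounds in DMSO, then kept 18 h at 37 C.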

[7] = qHTS assay to identify small molecule agonists of the estrogen related receptor signaling pathway with the pleiotropic PPARgamma coactivator (PGC) from Tox21 10K library (AID 1224842); further: nearly all actives have a fitted effect of over 15% in size
In short: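 Luminescence from One-Glo (30 min, room temperature) measured after PGC/ERR cells had 18 h at 37 C with pinned compound (23 nL in DMSO). Cells had been seeded at 2,000 per well and pre-incubated 6 h.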

[8] = target: Thyrotropin receptor (Homo sapiens) (UniProt P16473); assay: qHTS assay to identify small molecule agonists of the thyroid stimulating hormone receptor (TSHR) signaling pathway (AID 1224843; calls by dose curve; further: nearly all actives have a fitted effect of over 45% in size; further: potency means the concentration at half of the fitted maximal effect)
Sequence of Thyrotropin receptor (Homo sapiens) (P16473 whole entry, looked up): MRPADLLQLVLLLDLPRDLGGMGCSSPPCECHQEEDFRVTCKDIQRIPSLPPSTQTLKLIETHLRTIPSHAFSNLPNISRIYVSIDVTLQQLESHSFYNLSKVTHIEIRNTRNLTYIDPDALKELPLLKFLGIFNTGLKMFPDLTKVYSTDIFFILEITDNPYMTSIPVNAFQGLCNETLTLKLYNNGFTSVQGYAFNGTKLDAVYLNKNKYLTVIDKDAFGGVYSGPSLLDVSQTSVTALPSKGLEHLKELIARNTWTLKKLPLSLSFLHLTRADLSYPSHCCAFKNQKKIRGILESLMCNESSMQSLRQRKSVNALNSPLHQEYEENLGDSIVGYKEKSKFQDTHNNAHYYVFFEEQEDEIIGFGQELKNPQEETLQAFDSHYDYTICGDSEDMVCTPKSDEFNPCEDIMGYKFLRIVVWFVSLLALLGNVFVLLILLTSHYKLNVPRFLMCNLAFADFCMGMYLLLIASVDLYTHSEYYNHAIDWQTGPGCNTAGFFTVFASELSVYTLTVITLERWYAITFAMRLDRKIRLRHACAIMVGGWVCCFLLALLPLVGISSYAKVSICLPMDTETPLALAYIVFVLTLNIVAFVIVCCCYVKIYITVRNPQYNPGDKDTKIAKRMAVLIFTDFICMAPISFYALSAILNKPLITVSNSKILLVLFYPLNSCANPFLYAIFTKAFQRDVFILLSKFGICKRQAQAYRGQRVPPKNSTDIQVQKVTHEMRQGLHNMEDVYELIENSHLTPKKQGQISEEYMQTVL
In short: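 A cell-based cAMP HTRF format was run in TSHR-transfected HEK293 cells, 800 per well. Treatment: 30 min, room temperature. Detection: 1 h with labelled cAMP and anti-cAMP cryptate. Concentration-response over 15 points, three replicates.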

[9] = qHTS assay to identify small molecule agonists of H2AX (AID 1224845; active means well fitted activation curve with a large enough effect in the signal ratio in the repeat runs, not every such curve was filed as active; the % refers to the signal ratio)
In short: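 Phospho-H2AX Ser139 measured by HTRF (ex 320 nm; em 665 and 620 nm) after 24 hr antibody incubation. Compounds, 15 concentrations, 0.76% DMSO, were applied to CHO-K1 cells for 3hr at 37C before lysis.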

[10] = qHTS assay to identify small molecule antagonists of the estrogen related receptor (ERR) signaling pathway from Tox21 library (AID 1224848); further: nearly all actives have a fitted effect of over 50% in size; further: potency means the concentration at half of the fitted maximal effect
In short: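 ERR cell line, 2,000 cells/well. 6 h settle, then compound (DMSO) added; 18 h at 37 C; ONE-Glo luminescence after 30 min RT.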

[11] = qHTS assay to identify small molecule agonists of the estrogen related receptor (ERR) signaling pathway from Tox21 library (AID 1224849; calls by dose curve; further: nearly all actives have a fitted effect of over 15% in size); settings: ERR reporter cell line, ONE-Glo luciferase, 18 h
In short: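 Luciferase activity in ERR pathway reporter cells served as the agonist readout; exposure lasted 18 h at 37 C, with ONE-Glo detection after 30 min at room temperature.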

[12] = qHTS RealTime-Glo MT Cell Viability Assay in HepG2 cells - 24 hour (AID 1224867); further: nearly all actives have a fitted effect of over 50% in size; further: potency means the concentration at half of the fitted maximal effect
In short: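 Luminescence read-out: viable HepG2 cells reduce a prosubstrate to a NanoLuc substrate, giving a signal proportional to live cell number. Reads taken at 0, 8, 16, 24, 32 and 40 h of compound exposure at 37 C.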

[13] = qHTS RealTime-Glo MT Cell Viability Assay in HEK293 cells - 32 hour (AID 1224868); further: nearly all actives have a fitted effect of over 50% in size; further: potency means the concentration at half of the fitted maximal effect
In short: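 Nonlytic real-time viability readout: viable cells convert prosubstrate to NanoLuc substrate, giving luminescence proportional to live cell number. HEK293, 600 cells/well, compound added after 5 h, continuous culture at 37 C.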

[14] = A CellTox Green Cytotoxicity Assay to monitor cytotoxicity in HEK293 cells - 0 hour (AID 1224869); further: nearly all actives have a fitted effect of over 50% in size
In short: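 Real-time, in one plate: 600 HEK293 cells/well with dead-cell DNA dye, pinned compound after 5 h, 37 C incubation over 40 h; viable cells give no appreciable fluorescence.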

[15] = qHTS RealTime-Glo MT Cell Viability Assay in HepG2 cells - 40 hour (AID 1224870); further: nearly all actives have a fitted effect of over 50% in size; further: potency means the concentration at half of the fitted maximal effect
In short: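 Real-time viability: cells seeded at 600 per well together with NanoLuc and cell-permeant prosubstrate, compounds added after 5 h incubation. Luminescence tracked at 0, 8, 16, 24, 32 and 40 h of exposure.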

[16] = qHTS assay to identify small molecule agonists of the hypoxia (HIF-1) signaling pathway - cell viability counter screen (AID 1224844; calls by dose curve; further: nearly all actives have a fitted effect of over 50% in size; further: potency means the concentration at half of the fitted maximal effect)
In short: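 In this counter screen, HRE-bla ME-180 cell viability after 17 hrs of compound exposure at 37C was read by CellTiter-Glo luminescence, multiplexed with the beta-lactamase reporter measurement.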

[17] = qHTS assay to identify small molecule agonists of the hypoxia (HIF-1) signaling pathway (AID 1224846; active means well fitted activation curve with a large enough effect in the signal ratio in the repeat runs, not every such curve was filed as active; the % refers to the signal ratio)
In short: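 ME-180 HRE-bla reporter cells; compounds in DMSO, 17 h at 37C; read-out beta-lactamase via CCF4-AM FRET.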

[18] = qHTS assay to identify small molecule agonists of H2AX - cell viability counter screen (AID 1224847; calls by dose curve; further: nearly all actives have a fitted effect of over 30% in size; further: potency means the concentration at half of the fitted maximal effect)
In short: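 CHO-K1 wt, 1000 cells/well, o/n 37C; cpds 15 conc, 3 h 37C, 0.76% DMSO; CellTiter-Glo, 30 min RT, luminescence.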

[19] = qHTS assay to identify small molecule agonists of the constitutive androstane receptor (CAR) signaling pathway - cell viability counter screen (AID 1224836); further: nearly all actives have a fitted effect of over 45% in size
In short: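 Viability read-out: CellTiter-Fluor fluorescence after 23 h compound exposure at 37 C/5% CO2 in double-stable HepG2-CYP2B6-hCAR cells, with PK11195 present at 0.75 uM final; compounds tested in 15-point titration.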

Row | Structure (SMILES) | Potency [1] | Potency [2] | Potency [3] | Potency [4] | Potency [5] | Potency [6] | Potency [7] | Potency [8] | Potency [9] | Potency [10] | activity change, positive = activation ([11]; at 42.5 µM (top of the series)) | Potency [12] | Potency [13] | Potency [14] | Potency [15] | Potency [16] | Potency [17] | Potency [18] | Potency [19] | activity change, positive = activation ([11]; at 92.4 µM (top of the series))
1 | N[C@@H]1CONC1=O | inactive | inactive | inactive | inactive | inactive | inactive | inactive | inactive | inactive | inactive | 7.16% (inactive) | inactive | inactive | inactive | inactive | – | – | – | – | –
2 | CC(C)(C)NCC(O)COc1ccccc1OCC1CCCO1 (stereo not drawn) | inactive | inactive | inactive | inactive | inactive | inactive | inactive | inactive | inactive | inactive | 4.72% (inactive) | inactive | inactive | inactive | inactive | inactive | inactive | inactive | – | –
3 | CC(C)CCCCCCc1ccc(O)cc1 | 36.2 µM (active) and inactive | – | 1.11 µM (active) | inactive and 17.2 µM (active) | 48.6 µM (active) | – | – | – | – | – | – | 22.3 µM (active) and inactive | 2.23 µM (active) | inactive | 25 µM (active) and inactive | 11.2 µM (active) | – | 91.4 µM (active) and 56.6 µM (active) | – | –
4 | O=C1NCC2(CCN(CCc3ccccc3)CC2)O1 | inactive | inactive | inactive | inactive | inactive | – | – | inactive | inactive | – | – | inactive | inactive | inactive | inactive | inactive | – | inactive | inactive | –
5 | CCC[C@H](N[C@@H](C)C(=O)N1[C@H](C(=O)O)C[C@@H]2CCCC[C@@H]21)C(=O)OCC | inactive | inactive | – | – | inactive | – | – | inactive | inactive | – | – | inactive | – | inactive | inactive | inactive | inactive | inactive | – | –
6 | CCCCC(CC)COC(=O)CC(C(=O)OCC(CC)CCCC)S(=O)(=O)O (stereo not drawn) | inactive | inactive | inactive | inactive | inactive | – | – | – | inactive | – | – | – | – | inactive | inactive | 26.5 µM (active) and 21.9 µM (active) | – | – | inactive | –
7 | Oc1c(Cl)cc(Cl)c(Cl)c1Cc1c(O)c(Cl)cc(Cl)c1Cl | inactive | 9.44 µM (active) | 10.8 µM (active) and 10.9 µM (active) and 9.44 µM (active) | inactive | – | – | – | 15.3 µM (active) and inactive | inactive | 3.05 µM (active) and 2.73 µM (active) and 3.35 µM (active) | -49.7% (inactive) | inactive | 3.08 µM (active) and 5.49 µM (active) | inactive | inactive and 38.9 µM (active) | 19.4 µM (active) and 19.5 µM (active) | – | 25.2 µM (active) and 40.1 µM (active) | – | -37.2% (inactive) and -60.8% (inactive)
